This is an account of results in PubChem BioAssay AID588398 (Broad Institute, 2011).

The whole screen tested about 1,200 compounds, of which about 110 (9.2%) were called active. Inconclusive results (about 8%) are left out. These entries were drawn from the full list. Entries with a potency or affinity are not part of this list. Unmarked numbers belong to inactive results.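 The calls were made as follows: active = pathway reporter half-maximal dose under half the control reporter's, or control reporter unaffected while pathway reporter is inhibited; inconclusive = either signal flat at 30 to 70% inhibition or poorly fitted; inactive = the rest.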

A short description of this assay: TES1-eGFP NF-kB reporter inhibition versus Tet-On dsRED, dose response, selectivity assay for LMP1 NF-kB inhibitor project, imaging, HEK293T, dual-color eGFP/dsRED, cherry-picks (AID 588398).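 Also: 0% = median of neutral control wells and -100% = median of MG132 positive control wells.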 To be noted: 48 h; HEK293T Tet-On dsRED counter-screen channel, at 19.5 µM (top of the series); activity change, negative = inhibition: at the top concentration. In general terms: The purpose of a counterscreen is to sort out artefacts and off-target activity.
Regarding `CC1CCN(CCOc2ccc(C(=O)c3ccccc3)cc2)CC1`, the “activity change, negative = inhibition” value was 36.3%.

Turning to `CCC(C)[C@H](NC(=O)NCc1cccnc1)C(=O)OC` (stereo partly drawn), the “activity change, negative = inhibition” value is 4.65%.

Turning to `Cc1cc(C(=O)COc2cccnc2[N+](=O)[O-])c(C)n1-c1ccccc1F`, the “activity change, negative = inhibition” value was -11.3%.

Take `CCOc1ccc(Nc2ncnc3ccc([N+](=O)[O-])cc23)cc1`: the “activity change, negative = inhibition” value is -42.1%.

On to `O=C1CCCCC1Sc1nnc(-c2ccc3c(c2)OCO3)o1` (stereo not drawn), for which the “activity change, negative = inhibition” value is 4.25%.

On to `C=CCn1c(=O)/c(=C/c2ccc(Cl)cc2)s/c1=C(\C#N)c1nnc2n1CCCCC2`, for which the “activity change, negative = inhibition” value was -6.95%.

Turning to `Cc1ccc(OCC(=O)NNC(=S)NC(=O)C2CCCCC2)c(C)c1`, the “activity change, negative = inhibition” value is 10.5%.

Take `Cc1cc(NC(=O)c2ccc(C)s2)n(-c2nc3ccccc3[nH]2)n1`: the “activity change, negative = inhibition” value was 55.5%.

For the compound `COc1ccc(OC)c(NC(=O)COC(=O)COc2ccc(Nc3ccccc3)cc2)c1`, the “activity change, negative = inhibition” value is -1.56%.

Take `C(=Cc1cnc2ccccc2n1)c1ccc2c(c1)OCO2`: the “activity change, negative = inhibition” value was 7.85%.

With `CCOc1ccc(NC(=O)c2ccc(N3CC4CC(C3)c3cccc(=O)n3C4)c(NC(=O)c3cccnc3)c2)cc1` (stereo not drawn), the “activity change, negative = inhibition” value is 21.6%.

With `COc1ccc(N2C(=O)C(Cl)=C(NCc3ccccc3)C2=O)cc1`, the “activity change, negative = inhibition” value is -1.67%.

For the compound `CCOc1ccccc1/C=C/c1onc(C)c1S(=O)(=O)N1CCC(C(=O)N(CC)CC)CC1`, the “activity change, negative = inhibition” value is -12.9%.

As to `Cc1ccc(S(=O)(=O)N2CCN(C(=O)COC(=O)COc3ccc(Cl)cc3)CC2)c(C)c1`, the “activity change, negative = inhibition” value is -2.22%.

Consider `CCOC(=O)N1CCC(NC(=O)C2CCCN(Cc3nc(-c4cccc(Cl)c4)oc3C)C2)CC1` (stereo not drawn), for which the “activity change, negative = inhibition” value is 6.91%.

With `COc1ccc(S(=O)(=O)N2CCCCCC2)cc1C(=O)OCc1cccc(OC)c1OC`, the “activity change, negative = inhibition” value was 0.989%.

`Fc1cccc(Cl)c1/C=N/n1c(-c2cccnc2)n[nH]c1=S`: the “activity change, negative = inhibition” value was 10.6%.

For `CC(=O)c1cccc(NC(=O)Nc2ccc(C(=O)N3CCOCC3)cc2)c1`, the “activity change, negative = inhibition” value was -34.4%.

Take `O=C(c1ccccc1Br)N1CCN(Cc2ccc3c(c2)OCO3)CC1`: the “activity change, negative = inhibition” value is -23.1%.

With `CCC(=O)NC(c1ccc(Cl)cc1Cl)c1ccc2cccnc2c1O` (stereo not drawn), the “activity change, negative = inhibition” value is -96.5%.

On to `CC(=O)NC(c1ccc(Cl)cc1)c1ccc2cccnc2c1O` (stereo not drawn), for which the “activity change, negative = inhibition” value is -97.4%.

Turning to `Cc1ccc2[nH]c3c(c2c1)CCCC3NC(=O)CCl` (stereo not drawn), the “activity change, negative = inhibition” value was -99.7%.

For `Cc1cccc(-n2c(O)c(C=Nc3c(C)n(C)n(-c4ccccc4)c3=O)c3ccccc3c2=O)n1`, the “activity change, negative = inhibition” value was 13.3%.

In the case of `CC(=O)OC1CCC2(C)C(CCC3C4CC=C(C(C)=O)C4(C)OC(=O)CC32)C1` (stereo not drawn), the “activity change, negative = inhibition” value was -18.4%.

`O=C1NC(=O)/C(=C\c2ccc(OCc3cccc(C(=O)O)c3)c(Cl)c2)N1`: the “activity change, negative = inhibition” value is 19.6%.

In the case of `CN1CCN(C(=O)C2=C[C@@H](C(C)(C)C)C[C@@H](OCc3ccc(CO)cc3)O2)CC1`, the “activity change, negative = inhibition” value was 0.267%.

For the compound `COc1ccc(N2CCN(CCNC(=O)CCCn3c(=O)[nH]c4cc(Cl)ccc4c3=O)CC2)cc1`, the “activity change, negative = inhibition” value is 0.649%.

On to `CCn1c(SC(C)C)nnc1-c1c[nH]c2ccccc12`, for which the “activity change, negative = inhibition” value is 5.13%.

With `CCn1c2ccccc2c2cc(/C=N/NC(=O)c3ccncc3)ccc21`, the “activity change, negative = inhibition” value was -99%.

Consider `CCn1c2ccccc2c2cc(/C=N/NC(=O)c3cc(O)cc(O)c3)ccc21`, for which the “activity change, negative = inhibition” value is -72.5% [HEK293T LMP1 TES1-eGFP reporter, at 6.8 µM].

As for `CC1CC(C)C(=O)C(C(CC2CC(=O)NC(=O)C2)OC(=O)CC(=O)c2ccccc2)C1` (stereo not drawn), the “activity change, negative = inhibition” value was -83.3%.

For the compound `COc1cc(C(c2sc3nc(C)nn3c2O)N2CCc3ccccc3C2)cc(OC)c1OC` (stereo not drawn), the “activity change, negative = inhibition” value is 23.8%.

With `CCOc1ccccc1NC(=O)Cn1c(=O)sc2ccccc21`, the “activity change, negative = inhibition” value was -18.1%.

In the case of `O=C(NC(c1ccc(Cl)cc1)c1cc(Cl)c2cccnc2c1O)c1cccnc1` (stereo not drawn), the “activity change, negative = inhibition” value is -5.67%.

Take `CCOc1cc(Br)cc(/C=N/NC(=O)c2cccnc2)c1O`: the “activity change, negative = inhibition” value is 7.87%.

For `Cc1cc(N2CCOCC2)c2c(N)c(Br)cc(C)c2n1`, the “activity change, negative = inhibition” value was -92.6%.

For the compound `CC1CC(C)CN(S(=O)(=O)c2ccc(NC(=O)CCN3C(=O)C4CC=CCC4C3=O)cc2)C1` (stereo not drawn), the “activity change, negative = inhibition” value is -14%.

As to `CCN(CC)S(=O)(=O)c1cccc(-n2c(O)c(C=Nc3ccccc3C(=O)O)c3ccccc3c2=O)c1`, the “activity change, negative = inhibition” value is 13.8%.

In the case of `Cc1ccc(CN2C(=O)CCC2C(=O)NCCCN2CCC(C)CC2)cc1` (stereo not drawn), the “activity change, negative = inhibition” value was 8.48%.

With `Cn1cc(SCC(=O)NCC2CCCO2)c2ccccc21` (stereo not drawn), the “activity change, negative = inhibition” value was 7.65%.

Turning to `O=Cc1ccc(-c2cccs2)s1`, the “activity change, negative = inhibition” value is -98.5%.

Take `COc1ccc(NC(=O)CCS(=O)(=O)c2ccc3c(c2)CCN3C(C)=O)cc1`: the “activity change, negative = inhibition” value is 6.17%.

In the case of `C=CCn1c(C)c(C(C)=O)c(N2CCN(C(c3ccccc3)c3ccccc3)CC2)nc1=S`, the “activity change, negative = inhibition” value is -16.5%.

As to `O=C(N/N=C/c1cccs1)c1n[nH]c2c1CCCC2`, the “activity change, negative = inhibition” value is 10.9%.

In the case of `COc1cc2oc(=O)cc(-c3ccc(-c4ccc(N(C)C)cc4)cc3)c2c(OC)c1OC`, the “activity change, negative = inhibition” value is 56.6%.

For the compound `COc1ccc(C(=O)NCCNc2nc3cc(C)c(C)cc3cc2C)cc1`, the “activity change, negative = inhibition” value was 14%.

As for `COc1ccc(C=Cc2ccc3ccccc3n2)c(OC)c1`, the “activity change, negative = inhibition” value is 10.7%.

In the case of `O=C(c1sc2cc([N+](=O)[O-])ccc2c1Cl)N1CCOCC1`, the “activity change, negative = inhibition” value is -12.8%.

For the compound `O=C(N/N=C/c1sc2ccccc2c1O)c1cccc2ccccc12`, the “activity change, negative = inhibition” value is -97.3%.

For the compound `COc1cccc(C(=O)CC(=O)C(=O)Nc2ccc(C)cc2Cl)c1`, the “activity change, negative = inhibition” value is 4.92%.

`COc1ccc(NC2=NCC(Cc3ccc(Br)cc3)S2)cc1` (stereo not drawn): the “activity change, negative = inhibition” value is 57.7%.

In the case of `O=C(N/N=C/c1ccc(O)cc1O)c1ccc(CN2C(=O)c3cccc4cccc2c34)cc1`, the “activity change, negative = inhibition” value was -69.9%.

With `O=C(O)c1ccc(C=NNC(=O)c2cccc3ccccc23)cc1`, the “activity change, negative = inhibition” value was -1.92%.
